High-throughput results deposited in PubChem BioAssay by The Scripps Research Institute Molecular Screening Center.
In the library only some 4.8% were active in any assay of this set; here they are far more common.
DAX1 inh-1 – blocks DAX1 repression of SF-1 activated StAR promoter; 370,000 tested, 1.1% active; HEK293T StAR-luciferase reporter, SF-1/DAX-1 repression relief; inhibition, % at 6.8 µM;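 active means inhibition above the mean over all tested compounds plus 3 SD, cut at about 3.6% in these data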;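 further: 0% = DAX-1 cells with DMSO and 100% = cells lacking DAX-1 with DMSO; higher inhibition means more luminescence from relief of DAX-1 repression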
hcDAF-12 act – H. contortus DAF-12 activation, primary screen; 370,000 tested, 1.4% active; activation, % at 6.8 µM; HEK293 hcDAF-12 lit1-tk-luc reporter, luminescence; 0% DMSO, 100% Δ7-dafachronic acid;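 active means activation above the mean of all tested compounds plus 3 SD, cut at about 5.5% in these data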;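 further: 100% = response to 3 µM Δ7-dafachronic acid high control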
SMARCA2 act – SMARCA2 function activation, primary screen; MG213 cells, MMTV-luciferase reporter, dexamethasone, overnight; activation, % at 9.1 µM; 370,000 tested, 1% active; AID 652017; in the data active means activation above about 7.8%;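 further: 0% = vehicle wells and 100% = reference activator wells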
hgDAF12 agonist – agonists of H. glycines DAF-12 nuclear receptor | HEK293 GAL4-hgDAF12 UAS-luciferase reporter, agonist luminescence; normalized to butyrate control | activation, % at 6.8 µM | 370,000 tested, 1.8% active;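 active means activation above a cutoff set at the mean of all screened compounds plus 3 SD, cut at about 10% in these data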;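 further: 0% = DMSO wells and 100% = sodium butyrate wells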
DAX1 inh-2 – inhibits human nuclear receptor DAX1; P51843; HEK293 Gal4-DAX1 luciferase reporter, luminescence; inhibition, % at 6.75 µM; 340,000 tested, 0.99% active; AID 504766;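 active means inhibition above the mean over all tested compounds plus 3 SD, cut at about 4.2% in these data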;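 further: 0% = DAX1-transfected cells with DMSO and 100% = empty-vector control cells with DMSO; inhibition shows as a rise in luminescence from relieved DAX1 repression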
Target sequence (P51843 207-470 limits assumed): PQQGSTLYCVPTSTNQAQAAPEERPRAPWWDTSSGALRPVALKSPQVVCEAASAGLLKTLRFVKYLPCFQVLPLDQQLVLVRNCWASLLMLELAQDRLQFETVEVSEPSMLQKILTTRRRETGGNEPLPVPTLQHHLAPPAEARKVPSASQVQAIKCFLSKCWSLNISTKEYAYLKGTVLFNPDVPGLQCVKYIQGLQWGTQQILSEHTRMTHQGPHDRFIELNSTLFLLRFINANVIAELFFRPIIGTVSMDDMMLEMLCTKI
ssDAF-12 act – S. stercoralis DAF-12 activation, primary screen; HEK293 ssDAF-12/GRIP1 lit1-tk-luc reporter, luminescence; % of 3 µM dafachronic acid response; activation, % at 6.8 µM; 370,000 tested, 1% active;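 active means activation above the mean over all tested compounds plus 3 SD, cut at about 0.9% in these data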;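 further: 0% = DMSO-only wells and 100% = 3 µM delta7-dafachronic acid wells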
The depositor's hits bear a star; x = not tested or not shown.

SMILES	DAX1 inh-1	hcDAF-12 act	SMARCA2 act	hgDAF12 agonist	DAX1 inh-2	ssDAF-12 act
O=C(OCn1nnc2ccccc2c1=O)C1CCCCC1	0	-1	-4	3	0	-1
Cc1ccccc1N=C1Nc2ccccc2CS1	0	2	3	11*	1	0
Cc1cccc(C)c1NC(=O)c1cnn(-c2ccccc2)c1C	-1	0	-2	1	1	-1
Cc1ccc(NCc2ccc(O)c3ncccc23)cc1	0	0	-2	1	0	0
Cc1ccc(NC(=O)c2cncc(Br)c2)cc1S(=O)(=O)N(C)C	3	1	5	7	1	1.4*
COc1ccc2ccccc2c1C=NN1CCCCC1	0	0	-2	-1	-1	-2
O=C(NCc1ccccc1)C1(C(=O)C2CC2)CC(c2ccccn2)=NO1 (stereo not drawn)	1	1	-4	2	x	0
CSc1nnc(N2C(=O)C(O)=C(C(=O)c3ccco3)C2c2ccc(F)cc2)s1 (stereo not drawn)	4.2*	4	0	8	1	-1
COc1ccccc1-c1nnc(SCC(=O)Nc2cccnc2Cl)n1C	1	4	1	0	0	0.9*
O=C(CCc1ccc(S(=O)(=O)N2CCOCC2)cc1)Nc1c(F)cccc1F	0	-1	0	-1	0	0
Clc1ccc(-c2nnc(NC3=NCCCCC3)o2)cc1	4	6.1*	2	8	-2	0
COc1ccc(SCC(=O)Nc2ccc(N3CCN(C)CC3)c(F)c2)cc1	1	-1	3	5	1	-2
CC(C)Nc1ncnc2c1ncn2[C@H]1CN(Cc2cccs2)C[C@@H](CO)O1	0	0	-2	-1	x	-1
Cc1oc(-c2ccoc2)nc1CN(CC1CCC(=O)N1)C(C)C (stereo not drawn)	0	2	-4	1	1	-1
CC(=O)ONC(=Nc1ccccc1)c1nonc1N	0	-1	-7	2	5.2*	-1
N#Cc1cc(NC2CCCC2)c([N+](=O)[O-])cc1C#N	-1	1	-3	-2	-1	-1
COc1ccccc1/C=C/C(=O)NCCC1=CCCCC1	3	2	5	12*	1	0
CCOC(=O)c1sc2nc3c(cc2c1N)C(=O)CC(C)(C)C3	1	-2	2	1	4.4*	-1
CCN1C(=S)SC(=O)C1=C1C=C(C)N(Cc2ccco2)C(C)=C1	2	6.5*	4	12*	3	0
CCC(=Cc1ccccc1OC)c1ccncc1	-2	-1	-3	2	-1	-1
Cc1c(C(=O)Nc2ccc(Cl)cc2)c2ccccn2c1C(=O)c1ccc(F)cc1	1	1	-5	0	0	-1
CC(C)c1nnc(NC(=O)c2cccc(NC(=O)C(F)(F)F)c2)s1	2	2	2	12*	3	-1
CCOC(=O)N1CCC(NC(=O)CN2C(=O)CSc3ncccc32)CC1	0	5	0	-2	5.0*	-1
COC(=O)C[C@H]1CC[C@H]2[C@H](COc3ccc(NS(=O)(=O)c4ccccc4C)cc3C(=O)N2C)O1	-1	-2	-5	-2	x	-1
CC(NC(=O)NC12CC3CC(CC(C3)C1)C2)C1CCCO1 (stereo not drawn)	1	0	-1	3	7.2*	0
SMILES	DAX1 inh-1	hcDAF-12 act	SMARCA2 act	hgDAF12 agonist	DAX1 inh-2	ssDAF-12 act
c1ccc(C2=NC(c3ccccc3)CC2)cc1 (stereo not drawn)	0	0	0	5	1	0
Cc1ccc2nc(-c3ccncc3)c(NC3CCCC3)n2c1	-1	-1	3	1	5.0*	-1
Cc1cc(Nc2ccc(Br)cc2)nc(-c2ccccc2O)n1	-1	0	-1	-2	0	-1
COc1cc(NS(=O)(=O)c2ccc(C)cc2C)cc(OC)c1OC	-3	-4	-5	-8	-3	-2
Cc1c(Cl)cccc1NC(=O)c1cc(C2CC2)on1	1	0	1	9	1	0
Cc1cn([C@H]2C[C@H](O)[C@@H](CNCc3cc(Cl)ccc3OCc3ccc(Cl)cc3)O2)c(=O)[nH]c1=O	0	0	-2	-1	0	-1
CCN(CC)S(=O)(=O)c1ccc(NN)nc1	0	-2	1	-2	0	1.4*
S=c1[nH]nc(-c2ccncc2)n1/N=C/C(Cl)=C\c1ccccc1	1	1	-1	12*	0	-1
CCOc1ccc(-c2noc(-c3ccncc3)n2)cc1OCC	0	1	-3	0	0	0
CCOc1ccc2nc(NC(=O)CSc3nc(SC)ns3)sc2c1	0	6.1*	1	4	0	0
COCCNC(=O)C(=O)NNC(=O)c1ccccc1OC	0	4	-3	3	-1	1.5*
CC(C)(C)c1ccc(/C=C/C(=O)N2CCOCC2)cc1	2	4	0	10	1	0
CN(C(=O)c1cccc(NC(=O)Cc2ccc(NC(=O)C3CCN(C(=O)c4ccccc4)CC3)cc2)c1)C1CCC1	0	-1	-4	-1	3	1.2*
Cc1ccc(N(Cc2cc3ccc(C)cc3[nH]c2=O)S(=O)(=O)c2ccccc2)cc1	0	1	0	-1	2	0
CC(=O)Nc1ccc(NC(=O)Oc2ccccc2)cc1	0	-1	1	3	-1	0
CN(Cc1cn(C)c2ccccc12)C(=S)Nc1cc(F)cc(F)c1	0	4	-2	2	0	1.2*
O=C(O)CC(C(=O)O)C(c1ccccc1)c1ccccc1 (stereo not drawn)	0	1	2	2	-1	1
O=C(CN(Cc1ccco1)C(=O)c1ccc(N2CCCC2=O)cc1)Nc1ccccc1C(F)(F)F	3	-1	0	1	0	-1
Cc1ccc(C(=O)NCCCc2ccccc2)s1	1	6.2*	2	10	3	0
CC(OC(=O)Cn1[nH]c(=O)c2ccccc2c1=O)C(=O)Nc1ccc(Cl)cn1 (stereo not drawn)	2	-1	-5	1	1	-1
COc1ccc(NC(=O)O/N=C/c2ccncc2)cc1	1	1	2	7	4.6*	-1
CCn1c(SCC(=O)Nc2ccc(C(C)=O)cc2)nc2c([nH]c3ccccc32)c1=O	1	5.8*	-5	4	0	0
